# MITF primary: MITF inhibitors, primary screen, biochemical, AlphaScreen, human | inhibition, % at 2.6 µM | Microphthalmia-associated transcription factor (Homo sapiens), O75030 | AlphaScreen MITF homodimerization, bead proximity signal | actives 0.91% (n = 650,000); in the data active means inhibition above about 50%;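 further: 0% = vehicle wells with protein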
# FBW7 act: FBW7 E3 ligase activators, primary screen, biochemical, AlphaScreen, human; normalized activity (activation), % at 26.1 µM; AID 1259310, 2017; AlphaScreen FBW7–phospho-cyclin E peptide binding, activator screen; F-box/WD repeat-containing protein 7 (Homo sapiens), Q969H0; actives 0.13% (n = 650,000); in the data active means normalized activity above about 1.9%;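 further: purified mutant Fbw7 with reduced substrate affinity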
# TEAD-YAP inh: TEAD-YAP interaction inhibition, primary screen, TEAD-YAP interaction inhibitor project, luminescence, HEK-TIYL cells | inhibition, % at 9.12 µM | actives 1.4% (n = 640,000) | TEAD-Gal4/YAP UAS-luciferase luminescence; in the data active means inhibition above about 32%;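 further: 0% = median of test compound wells and 100% = reference inhibitor wells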
# GPR151 activ: activators of human GPR151, primary screen, cell-based, PathHunter beta-arrestin, luminescence. G-protein coupled receptor 151 (Homo sapiens), Q8TDV0. PathHunter beta-arrestin GPR151 cells. activation, % at 11.2 µM. actives 1% (n = 650,000). AID 1508602, 2020; in the data active means activation above about 4.9%;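 further: 0% = median of compound wells and 100% = cells with positive control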
# GPR151 conf act: GPR151 activators, triplicate retest, confirmation, cell-based, PathHunter beta-arrestin, luminescence; GPR151 PathHunter beta-arrestin cells, 90 min; % of EA-reagent control over plate median; activation, % at 11.2 µM; 6,700 tested, under 10 active; shares compounds with GPR151 activ; AID 1508609, 2020;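 active means mean percent activation across replicates above the confirmation screen cutoff of 4.91%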
# GPR119 counter: GPR119 activators in beta-arrestin cells, counter-screen for GPR151 activator project, cell-based, PathHunter beta-arrestin, luminescence, triplicate; shares compounds with GPR151 activ; 90 min; 0 = compound-well median, 100 = enzyme-acceptor control; actives 0.3% (n = 6,700); activation, % at 11.2 µM; AID 1508611, 2020;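 active means mean percent activation in the counterscreen above 29.09%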;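 further: counterscreen on off-target GPR119 to flag nonselective hits from the GPR151 activator screen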
# * marks the source's active call; other numbers are inactive results; x = no result shown. Rows were chosen to be rich in hits. Some 3.5% of all compounds tested hit in one or more screens of this group.
SMILES,MITF primary,FBW7 act,TEAD-YAP inh,GPR151 activ,GPR151 conf act,GPR119 counter
COc1ccc(N2C(=O)/C(=C/c3cccs3)C(=O)NC2=S)c(OC)c1,8,0,8,5.2*,0,2
CN(C)CCCN(C(=O)c1ccc2c(c1)OCCO2)c1nc2c(F)cc(F)cc2s1,15,0,-27,0,x,x
O=C(c1cc2ccccc2oc1=O)N(Cc1ccc2c(c1)OCO2)CC1CCCO1 (configuration not stated),7,0,6,7.3*,1,7
COc1ccc(OC)c(C(=O)c2oc3ccc(Cl)cc3c2N)c1,-5,0,50*,6.3*,-1,0
CC(C)CCn1c(-c2ccccc2)nc2ccccc21,-11,0,7,8.6*,0,1
COc1cccc(-c2cnc(NCc3ccc(F)cc3)n2C)c1,49,0,5,0,x,x
COc1ccc2c(c1)sc(=NC(=O)CS(=O)(=O)c1ccc(F)cc1)n2C,4,-1,6,5.8*,1,8
O=C(CNC(=S)N(Cc1ccccc1)Cc1cccs1)N1CCN(c2ccccn2)CC1,-16,0,11,0,x,x
COCCN1CCN(Cc2nc(Nc3ccccc3)c3ccccc3n2)CC1,0,0,-5,-1,x,x
CCOC(=O)C1CCN(C(=O)COc2ccc(C)cc2)CC1,16,0,10,0,x,x
Cc1ccc(CN2CCNC(=O)C2CC(=O)N2CCCN(Cc3ccccn3)CC2)o1 (configuration not stated),13,0,-1,5.6*,0,1
COC(=O)CSC1=C(C#N)C(c2ccccc2)C(C(=O)Nc2ccccc2)=C(C)N1 (configuration not stated),-5,0,-8,5.7*,-1,-4
OCCCn1c(-c2ccc(F)cc2)csc1=Nc1ccc(F)cc1,11,0,-19,0,x,x
CCOC(=O)c1c(NC(=O)CSc2nnc(-c3ccco3)o2)sc(C)c1C,25,0,5,5.1*,0,-6
O=C1NC(c2ccc(F)cc2)C(C(=O)c2ccccc2)C(O)(C(F)(F)F)N1 (configuration not stated),1,0,-3,0,x,x
COc1ccc2oc(=O)c(C(=O)NCCOC34CC5CC(CC(C5)C3)C4)cc2c1,1,0,15,-1,x,x
COc1ccc(N2CCN(C3CC(=O)NC3=O)CC2)cc1 (configuration not stated),19,0,12,6.3*,2,11
N#CCCN(CCC#N)S(=O)(=O)c1ccc(C(=O)Nc2nnc(-c3ccco3)o2)cc1,22,0,5,4,x,x
O=C(COc1ccc(Cl)cc1)Nc1ccc(Cc2ccncc2)cc1,-5,0,-1,5.4*,-1,-13
Cc1cccc(CN2CCCC(C(N)=O)C2)c1 (configuration not stated),21,0,13,0,x,x
CCCC(CCC)C(=O)Nc1ccncc1,11,1,-3,8.7*,1,5
CCOc1ccc(N2C(=O)CC(Sc3nnc(C)s3)C2=O)cc1 (configuration not stated),-9,0,-2,0,x,x
CCN(C(=O)CCl)c1nc(-c2ccccc2)cs1,-2,0,-4,1,x,x
OCCC1CN(Cc2cc(Cl)ccc2O)CCN1Cc1ccccc1 (configuration not stated),2,0,15,-1,x,x
CC1(C)C2([N+](=O)[O-])CN3CC1([N+](=O)[O-])CN(C2)C3c1ccco1 (configuration not stated),9,0,0,0,x,x
SMILES,MITF primary,FBW7 act,TEAD-YAP inh,GPR151 activ,GPR151 conf act,GPR119 counter
O=C(N/N=C\c1c[nH]c2ccccc12)c1ccc(O)cc1,1,0,-3,0,x,x
O=C(CCCn1c(=O)oc2ccccc21)NNC(=O)COc1ccc(F)cc1,13,0,-1,5.7*,0,-8
CCOC(=O)c1nccn1Cc1ccccc1Cl,7,0,-11,9.4*,-1,-6
c1ccc(CNc2ccnc3c(-c4cc5ccccc5o4)cnn23)nc1,12,0,-70,-1,x,x
COc1ccc(CC(=O)Nc2ccc(N(C)C)c3ccccc23)cc1,16,0,-1,5.6*,1,-3
OCCNc1nc(Nc2ccncn2)nc2c1ncn2-c1ccccc1,9,0,3,0,x,x
O=C(COc1ccc(Cl)cc1)Nc1ccc2c(c1)C(=O)N(c1ccccc1)C2=O,8,0,9,11*,0,0
O=C(N/N=C/c1ccccc1[N+](=O)[O-])c1cccc2ccccc12,0,0,3,7.4*,0,4
CCCn1nnnc1NC(=O)COc1ccc(Cl)cc1Cl,-2,0,3,0,x,x
CCOc1ccccc1Nc1nc(-c2c(C)nc3ccccn23)cs1,0,0,7,0,x,x
O=c1oc2ccc(Cl)cc2cc1-c1nnc(-c2ccccc2Cl)o1,2,0,-1,5.6*,0,-12
COC(=O)c1c(NC(=O)c2cc(-c3ccc(CC(C)C)cc3)nc3ccccc23)sc(C)c1-c1ccccc1,14,1,4,5.1*,2,17
CC1CCN(C2=NN3C(=N)/C(=C\c4ccc(Br)o4)C(=O)N=C3S2)CC1,2,0,3,0,x,x
COCCn1c(SCc2cccc(Cl)c2)nc2c([nH]c3ccccc32)c1=O,1,0,-1,11*,-1,-2
O=C(NCS(=O)(=O)c1ccc2ccccc2c1)c1ccccc1,-14,0,-1,-1,x,x
CCc1ccccc1-n1c(SCC(=O)NC)nnc1-c1cccnc1,15,0,1,7.6*,0,3
COc1cc2c(cc1OC)CN(Cc1cccc([N+](=O)[O-])c1)CC2,12,0,-2,8.0*,1,13
O=C(Nc1ccc2c(c1)OCO2)c1ccnc(NCCN2CCOCC2)c1,7,0,-18,7.1*,0,-7
CCN(CC)c1nc(NCCN(C(C)C)C(C)C)nc(Nc2ccc3ncccc3c2)n1,14,0,-5,2,x,x

# Source: PubChem BioAssay
